# From the supplement of paper PMC10127200
# Structures can show the parent of a compound that is named as a salt.
# Assays:
# Test in all cases: Euclidean distance of Cell Painting phenotypic profile (signed KS, 77 features) to DMSO centroid (dimensionless distance); 5 or 10 uM (library dependent); higher = stronger phenotypic change vs DMSO (phenoactivity)
# Conditions in all cases: 48 h
# 786-O = test system: 786-O
# Summary of the method: (§1)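 Phenoactivity is computed as Euclidean distance to the median vehicle profile. The profiles, drawn from 77 Harmony features scored as signed Kolmogorov-Smirnov statistics versus same-plate vehicle wells, were corrected for plate position, correlation-weighted and replicate-averaged at the top dose. Stained cells were imaged confocally at 20X (9 fields/well) after 48 h with library compounds at 10 or 5 uM, 0.1% DMSO final, in five cancer lines and a healthy fibroblast line.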
# A549 = test system: A549
# Summary of the method: as §1
# DU145 = test system: DU145
# Summary of the method: as §1
# FB = test system: FB
# Summary of the method: as §1
# HEPG2 = test system: HEPG2
# Summary of the method: as §1
# OVCAR4 = test system: OVCAR4
# Summary of the method: as §1
SMILES,Euclidean distance (786-O),Euclidean distance (A549),Euclidean distance (DU145),Euclidean distance (FB),Euclidean distance (HEPG2),Euclidean distance (OVCAR4)
COc1nc2ccc(Br)cc2cc1[C@@H](c1ccccc1)[C@@](O)(CCN(C)C)c1cccc2ccccc12 [Bedaquiline],1.63,1.17,1.33,0.823,0.496,0.927
Cc1cc(O)c2c(c1)C(=O)c1cc(O)cc(O)c1C2=O [Emodin],1.3,1.13,1.01,1,1.85,0.712
CC1CCN(CC[C@H]2CCCN2S(=O)(=O)c2cccc(O)c2)CC1,0.546,0.904,0.705,1.11,1.48,0.827
Nc1ncn([C@H]2C[C@H](O)[C@@H](CO)O2)c(=O)n1 [Decitabine],1.92,1.42,1.18,1.43,1.56,1.55
CC(=O)OC[C@H]1O[C@@H]([S-])[C@H](OC(C)=O)[C@@H](OC(C)=O)[C@@H]1OC(C)=O.CCP(CC)CC.[Au+] [Auranofin],5.67,4.89,6.36,6.74,3.39,5.08
CC[C@H](C)C(=O)O[C@H]1C[C@H](O)C=C2C=C[C@H](C)[C@H](CC[C@@H](O)C[C@@H](O)CC(=O)O)[C@H]21 [Pravastatin sodium],0.813,0.763,0.709,0.425,0.254,0.778
CNC(=O)c1cc(Oc2ccc(NC(=O)Nc3ccc(Cl)c(C(F)(F)F)c3)cc2)ccn1 [Sorafenib],2.08,2.51,1.74,1.78,2.93,2.28
CCn1c(=O)c2c(nc(/C=C/c3ccc(OC)c(OC)c3)n2C)n(CC)c1=O [Istradefylline],1.47,1.5,0.734,1.18,0.77,1.44
O=c1sn(-c2cccc3ccccc23)c(=O)n1Cc1ccccc1 [Tideglusib],0.967,0.321,0.768,0.656,0.456,1.14
CC(C)n1nc(-c2cc3cc(O)ccc3[nH]2)c2c(N)ncnc21,4.59,3.23,2.64,4.3,3.12,4.61
COc1ccccc1N1CCN(CCN(C(=O)C2CCCCC2)c2ccccn2)CC1,0.724,1.67,1.84,3.28,2.11,4.14
Nc1ncnc2n[nH]c(Nc3ccc(F)cc3)c12,0.861,2.17,1.25,1.67,0.599,1.4
C=CC(=O)N1CCC[C@@H](n2nc(-c3ccc(Oc4ccccc4)cc3)c3c(N)ncnc32)C1,1.76,2.16,2.61,2.35,1.42,2.38
O=[N+]([O-])c1ccc2c(c1)S(=O)(=O)C=C2 [Stattic],5.16,2.51,2.61,3.89,1.16,4.56
CC(=O)[C@H]1CC[C@H]2[C@@H]3CC=C4C[C@@H](O)CC[C@]4(C)[C@H]3CC[C@]12C [Pregnenolone],1.29,1.07,0.872,1.07,0.703,1.03
Cc1ncc(-c2ccnc(Nc3ccc(S(C)(=O)=O)cc3)n2)n1C(C)C,2.6,3.78,3.05,3.19,3.09,3.43
Cc1cccc(Nc2ccncc2S(=O)(=O)NC(=O)NC(C)C)c1 [Torsemide],0.608,0.66,0.572,0.798,0.917,0.866
O=C(O)/C=C/c1ccc(O)cc1 [p-Coumaric Acid],1.47,0.995,0.894,0.846,1.05,0.854

SMILES,Euclidean distance (786-O),Euclidean distance (A549),Euclidean distance (DU145),Euclidean distance (FB),Euclidean distance (HEPG2),Euclidean distance (OVCAR4)
COc1cc(NS(=O)(=O)c2ccc(N)cc2)nc(OC)n1 [SulfadiMethoxine sodium],1.05,0.781,0.776,1.03,0.428,0.631
N[C@@H](Cc1cc(I)c(Oc2ccc(O)c(I)c2)c(I)c1)C(=O)O [Triiodothyronine],1.04,1.57,1.08,0.968,0.865,1.58
C[C@@H]1O[C@@H]1P(=O)(O)O [Fosfomycin Disodium],1.44,0.52,0.647,0.793,0.716,0.92
C#Cc1cccc(Nc2ncnc3cc(OCCOC)c(OCCOC)cc23)c1 [Erlotinib],1.68,2.34,1.94,3.62,0.991,1.87
CO/N=C(\C(=O)N[C@@H]1C(=O)N2C(C(=O)O)=C(CSC(=O)c3ccco3)CS[C@H]12)c1csc(N)n1 [Ceftiofur],0.442,0.362,0.719,0.698,1.81,1.07
CC(C)c1cc(-c2ccc(F)c3ccccc23)nc(N)n1,0.8,0.73,0.946,0.742,1,1.28
C[C@]12CCC(=O)C=C1C=C[C@@H]1[C@@H]2CC[C@@]2(C)[C@H]1CC[C@@]21CCC(=O)O1 [Canrenone],1.64,0.961,1.1,1.33,1.24,1.05
OC[C@H]1O[C@@H](Oc2cc(O)cc(/C=C/c3ccc(O)cc3)c2)[C@H](O)[C@@H](O)[C@@H]1O [Polydatin],1.21,2.03,1.22,0.978,0.886,1.3
CN(C/C=C/C#CC(C)(C)C)Cc1cccc2ccccc12 [Terbinafine],1.56,0.66,0.898,0.587,1.36,1.18
CC(C)c1noc(N2CCC(COc3ccc(-c4ccc(S(C)(=O)=O)cc4)nc3)CC2)n1,1.17,1.53,0.872,0.701,0.585,0.984
CCN(CC)Cc1ccc2cc(COC(=O)Nc3ccc(C(=O)NO)cc3)ccc2c1 [Givinostat (ITF2357)],2.68,3.9,2.88,3.63,4.2,3.32
Nc1ccn([C@@H]2CS[C@H](CO)O2)c(=O)n1 [Lamivudine],0.725,0.508,0.589,1,1.07,0.623
Cc1c(S(=O)(=O)O)oc2c1C(=O)C(=O)c1c-2ccc2c1CCCC2(C)C [Tanshinone IIA sulfonate (sodium)],0.814,0.633,1.71,1.05,0.728,1.24
O=C1C(O)=C([C@H]2CC[C@H](c3ccc(Cl)cc3)CC2)C(=O)c2ccccc21 [Atovaquone],1.3,0.846,1.08,1.41,0.566,1.08
CC(=O)OCC1=C(C(=O)O)N2C(=O)[C@@H](NC(=O)CSc3ccncc3)[C@H]2SC1 [Cephapirin Benzathine],1.51,0.954,0.791,1.16,0.75,0.965
C#CCC(Cc1cnc2nc(N)nc(N)c2n1)c1ccc(C(=O)N[C@@H](CCC(=O)O)C(=O)O)cc1 (stereo partly specified) [Pralatrexate],1.51,2.98,0.922,1.25,1.73,2.44
CNC[C@H](O)c1cccc(O)c1 [Phenylephrine HCl],1.46,0.809,0.788,1.34,0.549,0.844
CCC[C@@H](C=O)NC(=O)[C@H](CC(C)C)NC(=O)[C@H](CC(C)C)NC(=O)OCc1ccccc1,5.22,4.01,5.17,4.63,4.52,5.15
